# Measured values published in paper PMC5540273 (PLoS ONE, 2017).
# Read-outs that look alike come from different tables or passages of the source.
# Assays:
# [1] = tested on: FLT1; settings: concentration: 1 μM, replicates: in singlicate; n = 1
# [2] = tested on: FLT3-autoinhibited; settings: concentration: 1 μM, replicates: in singlicate; n = 1
# [3] = tested on: FLT3; settings: concentration: 1 μM, replicates: in singlicate; n = 1
# [4] = tested on: FLT4; settings: concentration: 1 μM, replicates: in singlicate; n = 1
# [5] = tested on: FRK; settings: concentration: 1 μM, replicates: in singlicate; n = 1
# [6] = tested on: FYN; settings: concentration: 1 μM, replicates: in singlicate; n = 1
# [7] = tested on: GAK; settings: concentration: 1 μM, replicates: in singlicate; n = 1
# [8] = tested on: T1, GCN2(Kin.Dom.2,S808G); settings: concentration: 1 μM, replicates: in singlicate; n = 1
# T1 construct: gene EIF2AK4
# [9] = tested on: GRK1; settings: concentration: 1 μM, replicates: in singlicate; n = 1
# [10] = tested on: T2, GRK2; settings: concentration: 1 μM, replicates: in singlicate; n = 1
# T2 construct: gene ADRBK1
# [11] = tested on: T3, GRK3; settings: concentration: 1 μM, replicates: in singlicate; n = 1
# T3 construct: gene ADRBK2
# [12] = tested on: GRK4; settings: concentration: 1 μM, replicates: in singlicate; n = 1
# [13] = tested on: GRK7; settings: concentration: 1 μM, replicates: in singlicate; n = 1
# [14] = tested on: GSK3A; settings: concentration: 1 μM, replicates: in singlicate; n = 1
# [15] = tested on: GSK3B; settings: n = 1
# [16] = tested on: T4, HASPIN; settings: concentration: 1 μM, replicates: in singlicate; n = 1
# T4 construct: gene GSG2
# [17] = tested on: HCK; settings: concentration: 1 μM, replicates: in singlicate; n = 1
# [18] = tested on: HIPK1; settings: concentration: 1 μM, replicates: in singlicate; n = 1
# [19] = tested on: HIPK2; settings: concentration: 1 μM, replicates: in singlicate; n = 1
# [20] = tested on: HIPK3; settings: concentration: 1 μM, replicates: in singlicate; n = 1
# [21] = concentration: 1 μM, replicates: in singlicate
# 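Note: KINOMEscan kinase panel screen.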
smiles,measurement,setting,value
COc1ccc(Nc2nccc(N3CCC(NC(=O)c4cc5ccccc5s4)C3)n2)cc1 (stereo not shown) [GSK1379738],%Inh,[1],14%
same,%Inh,[2],0%
same,%Inh,[3],0%
same,%Inh,[4],3%
same,%Inh,[5],0%
same,%Inh,[6],41%
same,%Inh,[7],0%
same,%Inh,[8],0%
same,%Inh,[9],0%
same,%Inh,[10],0%
same,%Inh,[11],0%
same,%Inh,[12],0%
same,%Inh,[13],0%
same,%Inh,[14],11%
same,%Inh,[15]; [21],14%
same,%Inh,[16],24%
same,%Inh,[17],0%
same,%Inh,[18],0%
same,%Inh,[19],0%
same,%Inh,[20],7%
c1ccc(-c2ccnc3[nH]ccc23)cc1 [SB-693578],%Inh,[1],1%
same,%Inh,[2],8%
same,%Inh,[3],0%
same,%Inh,[4],8%
same,%Inh,[5],0%
same,%Inh,[6],0%
same,%Inh,[7],90%
same,%Inh,[8],0%
same,%Inh,[9],6%
same,%Inh,[10],0%
same,%Inh,[11],56%
same,%Inh,[12],3%
same,%Inh,[13],0%
same,%Inh,[14],22%
same,%Inh,[15]; [21],13%
same,%Inh,[16],60%
same,%Inh,[17],0%
same,%Inh,[18],4%
same,%Inh,[19],0%
same,%Inh,[20],34%
O=c1cc(N2CCOCC2)nc2n(Cc3ccccc3F)ccn12 [GSK2297428],%Inh,[1],24%
same,%Inh,[2],0%
same,%Inh,[3],0%
same,%Inh,[4],2%
same,%Inh,[5],20%
same,%Inh,[6],0%
same,%Inh,[7],0%
same,%Inh,[8],0%
same,%Inh,[9],0%
same,%Inh,[10],0%
same,%Inh,[11],0%
same,%Inh,[12],0%
same,%Inh,[13],0%
same,%Inh,[14],80%
same,%Inh,[15]; [21],3%
same,%Inh,[16],35%
same,%Inh,[17],0%
same,%Inh,[18],33%
same,%Inh,[19],0%
same,%Inh,[20],35%
COC(=O)C(Cc1ccccc1)NC(=O)NC1CCN(c2ccnc(Nc3ccc(F)cc3)n2)C1 (stereo not shown) [GSK1379714],%Inh,[1],33%
same,%Inh,[2],5%
same,%Inh,[3],2%
same,%Inh,[4],0%
same,%Inh,[5],0%
same,%Inh,[6],0%
same,%Inh,[7],0%
same,%Inh,[8],6%
same,%Inh,[9],100%
same,%Inh,[10],0%
same,%Inh,[11],58%
same,%Inh,[12],1%
same,%Inh,[13],0%
same,%Inh,[14],13%
same,%Inh,[15]; [21],6%
same,%Inh,[16],24%
same,%Inh,[17],4%
same,%Inh,[18],0%
same,%Inh,[19],0%
same,%Inh,[20],0%
COc1ccc(Nc2nccc(N3CCC(NC(=O)C(C)c4ccc(Cl)cc4)CC3)n2)cc1 (stereo not shown) [GSK1379812],%Inh,[1],26%
same,%Inh,[2],0%
same,%Inh,[3],0%
same,%Inh,[4],2%
same,%Inh,[5],0%
same,%Inh,[6],12%
same,%Inh,[7],1%
same,%Inh,[8],0%
same,%Inh,[9],0%
same,%Inh,[10],0%
same,%Inh,[11],8%
same,%Inh,[12],0%
same,%Inh,[13],0%
same,%Inh,[14],16%
same,%Inh,[15]; [21],8%
same,%Inh,[16],0%
same,%Inh,[17],0%
same,%Inh,[18],0%
same,%Inh,[19],0%
same,%Inh,[20],15%
COc1cccc(NC(=O)Nc2ccc(C)c(-c3ccc(C(=O)Nc4ccncc4)cc3)c2)c1 [GSK1398474],%Inh,[1],37%
same,%Inh,[2],0%
same,%Inh,[3],25%
same,%Inh,[4],41%
same,%Inh,[5],10%
same,%Inh,[6],25%
same,%Inh,[7],0%
same,%Inh,[8],0%
same,%Inh,[9],28%
same,%Inh,[10],0%
same,%Inh,[11],0%
same,%Inh,[12],3%
same,%Inh,[13],0%
same,%Inh,[14],10%
same,%Inh,[15]; [21],13%
same,%Inh,[16],0%
same,%Inh,[17],0%
same,%Inh,[18],0%
same,%Inh,[19],0%
same,%Inh,[20],20%
COC(=O)c1cccc(NC(=O)NC2CCN(c3ccnc(Nc4ccc(F)cc4)n3)C2)c1 (stereo not shown) [GSK1379725],%Inh,[1],24%
same,%Inh,[2],0%
same,%Inh,[3],0%
same,%Inh,[4],0%
same,%Inh,[5],13%
same,%Inh,[6],15%
same,%Inh,[7],0%
same,%Inh,[8],0%
same,%Inh,[9],5%
same,%Inh,[10],0%
same,%Inh,[11],38%
same,%Inh,[12],0%
same,%Inh,[13],0%
same,%Inh,[14],0%
same,%Inh,[15]; [21],0%
same,%Inh,[16],0%
same,%Inh,[17],0%
same,%Inh,[18],0%
same,%Inh,[19],0%
same,%Inh,[20],0%
COc1ccc(Nc2nccc(-c3ccc(NC(=O)c4cc5cc(F)ccc5[nH]4)cc3)n2)cc1 [GSK1229496],%Inh,[1],4%
same,%Inh,[2],0%
same,%Inh,[3],0%
same,%Inh,[4],9%
same,%Inh,[5],0%
same,%Inh,[6],0%
same,%Inh,[7],0%
same,%Inh,[8],0%
same,%Inh,[9],3%
same,%Inh,[10],9%
same,%Inh,[11],22%
same,%Inh,[12],0%
same,%Inh,[13],0%
same,%Inh,[14],0%
same,%Inh,[15]; [21],0%
same,%Inh,[16],41%
same,%Inh,[17],0%
same,%Inh,[18],0%
same,%Inh,[19],0%
same,%Inh,[20],0%
O=c1cc(N2CCOCC2)nc2n(Cc3cccc(Cl)c3Cl)c3ccccc3n12 [GSK2299009],%Inh,[1],41%
same,%Inh,[2],9%
same,%Inh,[3],28%
same,%Inh,[4],16%
same,%Inh,[5],0%
same,%Inh,[6],17%
same,%Inh,[7],19%
same,%Inh,[8],0%
same,%Inh,[9],0%
same,%Inh,[10],0%
same,%Inh,[11],0%
same,%Inh,[12],25%
same,%Inh,[13],0%
same,%Inh,[14],5%
same,%Inh,[15]; [21],14%
same,%Inh,[16],0%
same,%Inh,[17],0%
same,%Inh,[18],9%
same,%Inh,[19],0%
same,%Inh,[20],19%
O=C(Nc1n[nH]c2cc(-c3ccsc3)ccc12)C1CC1 [SB-732932],%Inh,[1],14%
same,%Inh,[2],29%
same,%Inh,[3],75%
same,%Inh,[4],0%
same,%Inh,[5],0%
same,%Inh,[6],4%
same,%Inh,[7],28%
same,%Inh,[8],0%
same,%Inh,[9],0%
same,%Inh,[10],0%
same,%Inh,[11],40%
same,%Inh,[12],79%
same,%Inh,[13],0%
same,%Inh,[14],38%
same,%Inh,[15]; 1 µM,29%
same,%Inh,[16],43%
same,%Inh,[17],0%
same,%Inh,[18],7%
same,%Inh,[19],26%
same,%Inh,[20],24%
Cc1ccc(NC(=O)c2ccc(Cl)cc2)cc1-c1ccc(C(=O)Nc2ccncc2)cc1 [GSK1398467],%Inh,[1],37%
same,%Inh,[2],0%
same,%Inh,[3],0%
same,%Inh,[4],2%
same,%Inh,[5],30%
same,%Inh,[6],0%
same,%Inh,[7],1%
same,%Inh,[8],0%
same,%Inh,[9],0%
same,%Inh,[10],0%
same,%Inh,[11],24%
same,%Inh,[12],0%
same,%Inh,[13],0%
same,%Inh,[14],3%
same,%Inh,[15]; [21],17%
same,%Inh,[16],0%
same,%Inh,[17],0%
same,%Inh,[18],0%
same,%Inh,[19],0%
same,%Inh,[20],3%
